Reference: the supplement of paper PMC13380429
Values without a mark were called inactive.

System: Vero E6 infected with SARS-CoV-2
Test: inhibition of SARS-CoV-2 cytopathic effect; higher = more antiviral protection, active = above 15
Conditions: 48 h

| SMILES | inhibition of SARS-CoV-2 cytopathic effect (1 nM) | inhibition of SARS-CoV-2 cytopathic effect (8.33 nM) | inhibition of SARS-CoV-2 cytopathic effect (100 nM) | inhibition of SARS-CoV-2 cytopathic effect (833.33 nM) | inhibition of SARS-CoV-2 cytopathic effect (10000 nM) |
| --- | --- | --- | --- | --- | --- |
| C[N+](C)(C)CCOP(=O)(O)OC[C@H](O)CO [choline-alfoscerate] | -1.69% | -1.94% | -3.48% | -1.31% | -2.46% |
| CC1(C)C[C@@H]1C(=O)N/C(=C\CCCCSC[C@H](N)C(=O)O)C(=O)O [Cilastatin Sodium] | 1.3% | 3.44% | -0.05% | -0.19% | -0.52% |
| COc1cc2cc(c1Cl)N(C)C(=O)C[C@H](OC(=O)C(C)C)[C@]1(C)O[C@@H]1[C@H](C)[C@@H]1C[C@@](O)(NC(=O)O1)[C@H](OC)/C=C/C=C(\C)C2 [ansamitocin-p-3] | 2.87% | -1.3% | -3.14% | -0.53% | 0.75% |
| CC[C@]12CCCN3CCc4c(n(c5ccccc45)C(=O)C1)[C@@H]32 [vinburnine] | -4.83% | -3.72% | -1.1% | 0.35% | -0.52% |
| COCC[n+]1c2c(n(Cc3cnccn3)c1C)C(=O)c1ccccc1C2=O | 0.33% | 4.83% | 2.74% | -2.2% | -9.2% |
| CCCCCCCCCCCCCCCCCCCCCC(=O)Nc1ccn([C@@H]2O[C@H](CO)[C@@H](O)[C@@H]2O)c(=O)n1 [enocitabine] | -3% | -4.05% | -1.69% | -5.11% | -4.84% |
| CCC(C)n1ncn(-c2ccc(N3CCN(c4ccc(OCC5COC(Cn6cncn6)(c6ccc(Cl)cc6Cl)O5)cc4)CC3)cc2)c1=O (stereo not given) [itraconazole] | 2.52% | 7.17% | 2.54% | -1.78% | -7.27% |
| COC(=O)C1=C(C)NC(C)=C(C(=O)O[C@H]2CCN(Cc3ccccc3)C2)[C@H]1c1cccc([N+](=O)[O-])c1 [barnidipine] | 2.33% | 1.62% | 1.31% | 3.84% | -0.56% |
| CN(C)CC/C=C1/c2ccccc2Sc2ccc(Cl)cc21 [chlorprothixene] | 5.54% | 3.98% | -4.95% | -3.59% | -1.82% |
| CCCCOc1nc(N)c2c(n1)N(Cc1cccc(CN3CCCC3)c1)CC(=O)N2 | 0.32% | 2.16% | 0.03% | 2.02% | 1.92% |
| N#Cc1cccc(C(=O)Nc2cc(-c3ccccc3)nn2-c2ccccc2)c1 | 1.77% | 4.71% | 3.47% | 3.43% | 1.98% |
| O=C1NS(=O)(=O)c2ccccc21 [saccharin] | 0.13% | -1.09% | 0.17% | -0.12% | -2.82% |
| N[C@@H](CS(=O)O)C(=O)O [L-cysteinesulfinic-acid] | 0.48% | 0.74% | 1.16% | -1.19% | 2.03% |
| NC1=NCC2c3ccccc3Cc3ccccc3N12 (stereo not given) [epinastine] | -1.87% | -1.14% | 0.71% | 7.29% | 1.93% |
| O=C(O)COCCN1CCN(C(c2ccccc2)c2ccc(Cl)cc2)CC1 (stereo not given) [cetirizine] | -1.03% | 1.14% | -0.08% | 0.99% | -2.71% |
| N=C(N)S/C=C\C(=O)O | 1.98% | 0.81% | -2.6% | -1.03% | -0.56% |
| O=C(O)c1ccc2cc(-c3ccc(O)c(C45CC6CC(CC(C6)C4)C5)c3)ccc2c1 | 1.24% | 1.61% | -0.4% | -2.65% | -7.34% |
| CC(C)(C#N)c1cc(Cn2cncn2)cc(C(C)(C)C#N)c1 [anastrozole] | -1.6% | 0.38% | -0.32% | -1.74% | -0.89% |
| C[C@@H]1CN(Cc2ccc(F)cc2)CCN1C(=O)COc1ccc(Cl)cc1NC(N)=O | -1.77% | -0.1% | -2% | -1.98% | -1.75% |
| Cc1ccc(Cl)cc1N(CC(=O)Nc1c(F)cccc1F)S(C)(=O)=O | 2.5% | -2.01% | -1.24% | 0.27% | -0.21% |

| SMILES | inhibition of SARS-CoV-2 cytopathic effect (1 nM) | inhibition of SARS-CoV-2 cytopathic effect (8.33 nM) | inhibition of SARS-CoV-2 cytopathic effect (100 nM) | inhibition of SARS-CoV-2 cytopathic effect (833.33 nM) | inhibition of SARS-CoV-2 cytopathic effect (10000 nM) |
| --- | --- | --- | --- | --- | --- |
| O=C(NOCC(O)CO)c1cc(Br)c(F)c(F)c1Nc1ccc(I)cc1F (stereo not given) | -0.27% | -0.08% | -8.55% | -10% | -12.5% |
| N#Cc1ccc(NCCNCC(=O)N2CCC[C@H]2C#N)nc1 | 0.59% | 2.4% | -0.06% | 3.35% | 2.5% |
| CCc1c(O)cc(O)c(C(=O)c2ccc(OCCN3CCOCC3)c(OC)c2)c1CC(=O)N(CCOC)CCOC | -1.17% | -2.57% | -1.95% | -1.17% | 0.48% |
| Cn1cc(C(=O)OCC2CCN(CCNS(C)(=O)=O)CC2)c2ccccc21 | -2.5% | 4.63% | 5.3% | 6.93% | -0.18% |
| COc1cc(Nc2ncc(F)c(Nc3ccc4c(n3)NC(=O)C(C)(C)O4)n2)cc(OC)c1OC | -3.02% | -0.43% | -2.04% | -4.61% | -4.19% |
| Cn1cncc1[C@@](N)(c1ccc(Cl)cc1)c1ccc2c(c1)c(-c1cccc(Cl)c1)cc(=O)n2C [tipifarnib] | 0.24% | 0.1% | 1.79% | 2.2% | -9.4% |
| OCCCNc1cc(-c2ccnc(Nc3cccc(Cl)c3)n2)ccn1 | 1.32% | -0.77% | 1.6% | -16.6% | 11.2% |
| CCOC(=O)N1c2ccc(C(F)(F)F)cc2[C@@H](N(Cc2cc(C(F)(F)F)cc(C(F)(F)F)c2)C(=O)OC)C[C@H]1CC | 0.17% | 0.5% | 0.49% | 1.09% | 1.77% |
| N[C@H](C(=O)O)c1cc(O)no1 [ibotenic-acid] | 2.28% | 1.34% | 0.56% | -0.13% | -0.16% |
| COc1ccc([C@]2(C#N)CC[C@@H](C(=O)O)CC2)cc1OC1CCCC1 [cilomilast] | -1.82% | -3.26% | -2.36% | -1.23% | -0.83% |
| CCn1cc(-c2ccnc3[nH]c(-c4cccc(CN(C)C)c4)cc23)c(-c2ccc(NC(=O)N(C)C)cc2)n1 | 0.02% | -2.56% | -1.67% | -3.22% | 1.16% |
| CN(C)CCCN1c2ccccc2Sc2ccc(C(F)(F)F)cc21 [triflupromazine] | 1.3% | -0.49% | -1.51% | 1.78% | 0.59% |
| COc1cc2ncnc(Nc3ccc(Cl)cc3F)c2cc1OC | 1.92% | -0.75% | -1.55% | -5% | -11.2% |
| O=C(NC[C@H]1CN(c2ccc(N3CCOCC3=O)cc2)C(=O)O1)c1ccc(Cl)s1 [Rivaroxaban (Xarelto)] | 1.99% | 1.35% | 3.46% | 1.51% | 3.09% |
| O=C(Nc1c[nH]nc1-c1nc2ccc(CN3CCOCC3)cc2[nH]1)NC1CC1 | 0.02% | -0.1% | 0.35% | 0.87% | -5.1% |
| COc1ccc2c(c1)C=C1Cn3c-2c(C2CCCCC2)c2ccc(cc23)C(=O)NS(=O)(=O)N(C)CCOCCN(C)C1=O | 3.67% | 0.37% | 0.59% | 2.72% | 8.22% |
| CCOC(=O)c1ccc(N2NC(=O)/C(=C/c3ccc([N+](=O)[O-])o3)C2=O)cc1 | 1.63% | -1.91% | -0.91% | -2.48% | -6.2% |
| COc1ccc(/C=C/C(=O)/C=C(O)/C=C/c2ccc(OC)c(OC)c2)cc1OC | 1.2% | -0.13% | 3.36% | 5.15% | 19.7% (active) |
| CC(=O)Nc1ccc(OC[C@](C)(O)C(=O)Nc2ccc([N+](=O)[O-])c(C(F)(F)F)c2)cc1 [andarine] | -0.84% | -0.36% | -2.49% | -1.89% | -1.92% |
